Shown are actives, neighbours in structure and some others; about 0.91% of the full set was active somewhere.
TRb SRC2 PPI = disrupts binding of human TR beta to SRC2 | AID 1469 | P10828 | Potency, µM (doses to about 106 µM), without a hit: top-dose activity change, negative = inhibition, hits mostly inhibitors | 280,000 tested, 0.065% active | TRbeta-SRC2 peptide binding, fluorescence polarization; receptor liganded with 1 µM T3;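 note: plate controls were bound peptide for no effect and peptide without receptor for full effect; nearly all actives have a fitted effect of over 50% in size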
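Binding of a 20-amino-acid Texas Red SRC2 peptide (20 nM) to TRb ligand-binding domain (0.6 uM) with agonist T3 at 1 uM was followed by fluorescence polarization after a 5 hr room-temperature incubation.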
APE1 inh-1 = inhibitors of human APE1 endonuclease; 350,000 tested, 0.35% active; recombinant APE1, TAMRA/BHQ-2 abasic DNA cleavage fluorescence; AID 2517; P27695; Potency, µM (top dose mostly 65.8 µM), for inactives: at the top dose activity change, negative = inhibition, usual class: inhibitors;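 note: plate controls were vehicle for no effect and reference inhibitor for full effect; nearly all actives have a fitted effect of over 55% in size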
Target sequence (P27695 whole entry, looked up): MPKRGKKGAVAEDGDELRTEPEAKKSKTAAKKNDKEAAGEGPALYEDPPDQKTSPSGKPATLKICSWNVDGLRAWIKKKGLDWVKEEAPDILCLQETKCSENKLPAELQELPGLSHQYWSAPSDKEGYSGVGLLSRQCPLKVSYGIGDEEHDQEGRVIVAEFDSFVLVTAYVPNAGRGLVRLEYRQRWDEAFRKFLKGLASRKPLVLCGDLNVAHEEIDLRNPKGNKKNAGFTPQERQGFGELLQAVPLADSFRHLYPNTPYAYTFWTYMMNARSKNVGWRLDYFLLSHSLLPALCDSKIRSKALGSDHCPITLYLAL
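Step 1: APE1 (0.75 nM) with compound, 15 min RT. Step 2: add 50 nM fluorophore/quencher THF duplex. Step 3: three fluorescence reads 60 s apart (525/598 nm); read 3 minus read 1 = reaction progress.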
RECQ1 inh = RECQ1 (human) helicase inhibition; 240,000 tested, 0.54% active; P46063; RECQ1 DNA unwinding, red fluorescence kinetic read; Potency, µM (top dose mostly 57.3 µM), for inactives: at the highest dose activity, negative = inhibition, hits mostly inhibitors;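 note: plate controls were vehicle for no effect and no enzyme for full effect; nearly all actives have a fitted effect of over 30% in size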
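50 nM RECQ1T1 preincubated 15 min with compound in Tris pH 8.0 buffer with MgCl2, DTT, Tween-20 and 2.5 ug/ml poly(dI-dC); started with 200 nM TAMRA/BHQ-2 forked duplex and 2 mM ATP. Unwinding read as fluorescence (525/598 nm), two reads 2 h apart.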
TexasRed fluor = Texas Red fluorescence interference in TRb-SRC2 counter-screen; TRb/SRC2 Texas Red total fluorescence interference; Potency, µM (series often up to 106 µM), for the others: at the top dose fluorescence change, negative = quenching; 280,000 tested, 0.29% active; active = well fitted curve in either direction with a large enough effect; inconclusive = small, poorly fitted or top-dose-only effect
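Human TRb ligand-binding domain at 0.6 uM with 20 nM Texas Red SRC2 peptide in Tris buffer containing 1 uM T3 and 5% DMSO, incubated with compound 5 h at ambient temperature. Total fluorescence (555/632 nm) calculated as parallel + 2 × perpendicular.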
BLM inh = inhibitors of human Bloom syndrome helicase BLM. AID 2528. recombinant BLM DNA unwinding, fluorescence dequenching. Potency, µM (top dose mostly 56.1 µM), for inactives: at the highest dose activity change, negative = inhibition, hits mostly inhibitors. 350,000 tested, 0.2% active;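 note: plate controls were vehicle for no effect and no enzyme for full effect; nearly all actives have a fitted effect of over 35% in size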
WRN inhibitor = WRN helicase (human) inhibition. Q14191. WRN helicase unwinding, fluorescent forked duplex, kinetic. Potency, µM (top dose mostly 114 µM), for inactives: at the highest dose activity change, negative = inhibition, hits mostly inhibitors. 360,000 tested, 0.46% active. AID 651768; note: nearly all actives have a fitted effect of over 55% in size
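Kinetic fluorescence helicase assay: unwinding of a quenched forked DNA duplex (100 nM final) with 2 mM ATP final raises red fluorescence (525/598 nm). Compounds sat 15 min at room temperature with 20 nM WRN beforehand.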
DNA dye displace = DNA dye displacement counter-screen activity; shares compounds with APE1 inh-1; DNA fluorescent dye displacement counterscreen, fluorescence; Potency, µM (doses to about 28.5 µM), without a hit: at the top dose activity change, negative = inhibition, most hits filed as inhibitors; 480 tested, 7% active;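 note: loss of thiazole orange fluorescence as the dye is displaced from duplex DNA; 0% = ThO with dsDNA and no compound and -100% = ThO without dsDNA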
Endo IV inh = blocks E. coli endonuclease IV DNA cleavage; 560 tested, 4% active; AID 2565; shares compounds with APE1 inh-1; Potency, µM (series often up to 27.1 µM), inactives show at the top dose activity change, negative = inhibition, hits mostly inhibitors; E. coli Endo IV, fluorogenic AP-site DNA cleavage;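 note: plate controls were uninhibited enzyme wells for no effect and no enzyme buffer wells for full effect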
APE1 inh-2 = APE1 (human) endonuclease inhibition, confirmation; shares compounds with APE1 inh-1; purified APE1, fluorogenic abasic-site DNA cleavage; Potency, µM (series often up to 57.1 µM), inactives show at the top dose activity change, negative = inhibition, actives largely listed as inhibitors; 750 tested, 44% active; note: nearly all actives have a fitted effect of over 30% in size
APE1 FP = APE1 (human) DNA binding inhibition, fluorescence polarization | shares compounds with APE1 inh-1 | APE1 binding to TAMRA-labelled double-stranded DNA, fluorescence polarization displacement | Potency, µM (top dose mostly 28.5 µM), for inactives: top-dose activity, negative = inhibition, actives largely listed as inhibitors | 480 tested, 7% active | AID 2573
* hit, by the source's call; [ ] = another dose, or the depositor's remark. Unless noted, calls come from the whole dose curve; as a rule, active = well fitted curve in the direction sought with a large enough effect; inconclusive = small, poorly fitted or top-dose-only effect, or another doubt; inactive = no such curve, though single readings can be large; an effect the other way counts as inactive or inconclusive. Unless noted, % is set by controls: 0 for no effect and ±100 for the full control effect; potency is the fitted concentration of half-maximal effect.

For Cc1ccccc1CNC(=O)CCSCc1cnn(-c2ccccc2)c1-n1cccc1 the results were TRb SRC2 PPI 5%, TexasRed fluor 0% and BLM inh -8%.
For CCn1ncc([N+](=O)[O-])c1C(=O)Nc1ccc(C)c(C)c1 the results were APE1 inh-1 -10%, BLM inh -7% and WRN inhibitor 1%.
`CCCC(=O)c1cc2c(cc1NC(=O)c1ccccc1F)OCCO2` gave TRb SRC2 PPI 2%, APE1 inh-1 9%, RECQ1 inh inactive, TexasRed fluor 4%, BLM inh -6% and WRN inhibitor -4%.
For O=C(O)c1ccc(CSc2nnc(-c3cccc([S+](=O)([O-])N4CCCC4)c3)n2-c2ccccc2)cc1 the results were APE1 inh-1 5%.
Screening CC(=O)Oc1cc(-c2coc3cc(OC(C)=O)c(OC(C)=O)c(OC(C)=O)c3c2=O)cc(OC(C)=O)c1OC(C)=O returned TRb SRC2 PPI -1%, APE1 inh-1 0.32µM*, RECQ1 inh 1µM*, TexasRed fluor -7%, BLM inh 11µM*, Endo IV inh 21%[57.1 µM] and APE1 inh-2 1.1µM*.
O=c1oc(-c2ccc(C(F)(F)F)cc2)nn1Cc1cc(Cl)ccc1O was read as TRb SRC2 PPI 13%, APE1 inh-1 -4%, RECQ1 inh -13%, TexasRed fluor -1% and BLM inh -6%.
Screening CC(=O)N[C@H]1C(O[C@@H]2O[C@H](C[C@@H](O)[C@H]3O[C@@H](N4CCC(=O)NC4=O)[C@H](O)[C@@H]3O)[C@H](O)[C@H](O)[C@H]2NC(=O)/C=C/CCCCCCCCCCC(C)C)OC(CO)[C@@H](O)[C@@H]1O (stereo partly specified) returned TRb SRC2 PPI 2%, APE1 inh-1 7.9µM*, RECQ1 inh -9%, TexasRed fluor -4%, BLM inh -9%, DNA dye displace 103%[57.1 µM], Endo IV inh 11%[57.1 µM], APE1 inh-2 2.5µM* and APE1 FP -57%[57.1 µM].
COc1cc2c(cc1OC)C(c1cc(OC)c(OC)c(OC)c1)C1(O)C(=O)OCC1(O)C2 (stereo unspecified) was read as WRN inhibitor -1%.
For NC(=O)C1CCN(c2nc(-c3ccccc3[N+](=O)[O-])cs2)CC1 the results were APE1 inh-1 14%.
`C[C@@H]1OC(OC2CC[C@@]3(C)C(CC[C@@]4(C)C3CC=C3C5CC(C)(C)CC[C@]5(C(=O)OC5OCC(O)[C@@H](O)[C@@H]5OC5O[C@@H](C)[C@H](O[C@H]6OC(CO)C(O)C(O)C6O)C(O)C5O)C(O)C[C@@]34C)C2(C)C)C(O)C(O)[C@H]1OC1OCC(O)C(O)[C@H]1O` (stereo partly specified) gave TRb SRC2 PPI -7%, APE1 inh-1 28µM*, RECQ1 inh -17%, TexasRed fluor -6%, BLM inh 0%, DNA dye displace -1%[57.1 µM], Endo IV inh 0%[57.1 µM], APE1 inh-2 32µM* and APE1 FP 8%[57.1 µM].
Screening Cc1c(Br)c(O)c(Br)c2sc(=O)oc12 returned TRb SRC2 PPI -3%, APE1 inh-1 inconclusive, RECQ1 inh 22µM*, TexasRed fluor -16%, BLM inh -15%, WRN inhibitor -32%, DNA dye displace 4%, Endo IV inh 16%, APE1 inh-2 -7%[24.4 µM] and APE1 FP 1%.
CO/N=C(\C(=O)N[C@@H]1C(=O)N2C(C(=O)O)=C(COC(C)=O)CS[C@@H]12)c1csc(N)n1 was read as TRb SRC2 PPI -1%, RECQ1 inh -2%[25.9 µM], TexasRed fluor -1%, BLM inh -10%, DNA dye displace -6%[57.1 µM], Endo IV inh 23%[57.1 µM], APE1 inh-2 28µM* and APE1 FP -12%[57.1 µM].
Screening CCOC(=O)C1CCN(C(=O)c2[nH]c(C(F)(F)F)nc2-c2ccccc2)CC1 returned WRN inhibitor -2%.
O=C(O)c1ccc(-c2ccc(/C=C3\NC(=O)N(Cc4ccc(Cl)cc4)C3=O)o2)cc1Cl was read as TRb SRC2 PPI 11%, APE1 inh-1 inconclusive, RECQ1 inh inconclusive, TexasRed fluor -29%, BLM inh 30%, WRN inhibitor 22µM* and APE1 inh-2 16µM*.
